# The full list was thinned out, with the strongest signals kept by preference.
# B1: Cp ZmpB (Clostridium perfringens), Q0TR08 (protein)
# chain: MNKRKIAAIILATMITNLSATTIDVLAQELNTKNNSKVEVSHDDESHQARVSKFDLYNSDKLDAYNQEFQVSRSNIKSINNNGGKYNSSTIDKAIDGNLETHWETGKPNDANFTNEVVVTFNEITNIDRIVYSARRDSARGKGFAKEFEIYASLKDEGDDFNLVSSGEYTESTRDLVEIKFNPTDFKRLKFKFKKADQNWASAAEFMFYKEDKLNEKFNGLFTDSSMNKVSEEFNTLEKLNAFENELKDHPIYDLYKEGLNNARAILTETSENPTKATLGQITYNLNDDYNNQYRMPYKNIKAIKNNGRHYAAQNIEKAIDNDVNTYWETGTLNSSSFNNEVEVEFNDLVTLDRIVYGSRQSDLKGFAEEVYIYASRTSKGDTYKLVATGAHEATKGLVEAKFEPTEFKRVKFKFKKSKQNSATLNELMFYKPDEVYSSIPKLFTDGTMSELSEEFNSLEKINAFKEKAKNHPLYNDFNETIELAESLISNPRKEDVLELEMRGDSISEAKKRKVWNFQDWQITGLSARAGDKITVYVDVAEGDPTPTLLYKQSLTQHGGATSFQLKPGKNEITIPEINYESNGIPKDVIQGGDLFFTNYKSDSQKRAPKVRIEGASKYPVFILGKSDENEVMKELEAYVEKIKAEPKTTPNIFAVSSNKSLEFVQATYALDWYKKNNKTPKYTAEQWDQYIADAMGFWGFDNSKDVNSDFNFRIMPMVKNLSGGAFMNAGNGVIGIRPGNQDAILAANKGWGVAHELGHNFDTGGRTIVEVTNNMMPLFFESKYKTKTRITDQNIWENNTYPKVGLDDYSNNELYNKADSTHLAQLAPLWQLYLYDNTFYGKFERQFRERDFGNKNREDIYKSWVVAASDAMELDLTEFFARHGIRVDDKVKEDLAKYPKPDKKIYYLNDLAMNYKGDGFTENAKVSVSTSGSNGNIKLSFSVDDENKDNILGYEIRRDGKYVGFTSNDSFVDTKSNLDEDGVYVVTPYDRKLNTLNPIEVNALQPTLSVNPVITLALGEEFNEEEYIVAKDIKGNSLSESVKVKSSNVNTSKVGEYEVLYSLEDSKGNEYTKTSKVNVVSRKEYMSDLTPKQSSNGWGTVRKDKSISGGVIGLTRDGDFVDYNKGLGLHSNAEYVYDLEGKDYDYFESYVGVDKAMSSRPASSVIFKVLVDGEEKFNSGVMRSTTPQKYVKVDVKNAKELKLIVNDAGDGDSSDHASFGDAKLATLSSKPIIKGENLAYSMDEKVDLMKGITATDIEDGNITSKVQIKSSDFVEGKSGIFTVVYSVTDSDGLTSECSRTIAVTDKETQLSDLNWKSATIGSGSVRKDRAVSGNQIRLLNEDNSVETFAKGIGTHSYSEIVYNSEGYDIFDTWVGIDRHVADKKVSSVKFKVYVDGELKAETDVMRIDTPKKRLVVDVRNSKEIKLVVDVADNGNNWDHADWADAKFRNLAEYDASELNKAIEEAKKLDLNNYTEESSEALKNAISKGEEALLSKDKETINSALEELNKEMNSLVKVDLNAVINIPDKYLLKSIQNQLNKTGDITLGDMYSLTTLTLSGVEDLTGLENAKNLETLNMDYNEVKDLRPLSKLKKLNTLNAQEQFIAAGELKPSNGKVIGDSKVYNREGKNVAKTIRVVDKNGNTILEQDAKDEFTINTKDLSSGLYGVHVLFEDEGFSGVMFYLFNV
# Tests used:
# Test in all cases: glycan array binding signal (z-score within array); higher = stronger binding
# Details in all cases: glycan notation: IUPAC condensed, linker removed
# Fuc(a1-2)Gal = molecular target: Fuc(a1-2)Gal
# Procedure, shortened: (§1)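 Negative Z-scores can be read as non-binding. The Z-score is calculated within each array and then averaged across arrays of one protein sequence at different concentrations or buffers and across linkers. Arrays, 3228 in all, were curated from the Consortium for Functional Glycomics database and kept only where the protein sequence was available.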
# Fuc(a1-2)Gal(b1-3)GlcNAc = molecular target: Fuc(a1-2)Gal(b1-3)GlcNAc
# Procedure, shortened: as §1
# Fuc(a1-2)Gal(b1-4)Glc6S = molecular target: Fuc(a1-2)Gal(b1-4)Glc6S
# Procedure, shortened: as §1
# [1] = molecular target: Fuc(a1-2)Gal(b1-4)[Fuc(a1-3)]GlcNAc(b1-2)Man(a1-3)[Fuc(a1-2)Gal(b1-4)[Fuc(a1-3)]GlcNAc(b1-2)Man(a1-6)]Man(b1-4)GlcNAc(b1-4)[Fuc(a1-6)]GlcNAc
# Procedure, shortened: as §1
# [2] = molecular target: Fuc(a1-2)Gal6S(b1-3)GlcNAc
# Procedure, shortened: as §1
# [3] = molecular target: Fuc(a1-2)[GalNAc(a1-3)]Gal(b1-4)GlcNAc
# Procedure, shortened: as §1
# [4] = molecular target: Fuc(a1-2)[GalNAc(a1-3)]Gal(b1-4)GlcNAc(b1-2)Man(a1-3)[Fuc(a1-2)[GalNAc(a1-3)]Gal(b1-4)GlcNAc(b1-2)Man(a1-6)]Man(b1-4)GlcNAc(b1-4)[Fuc(a1-6)]GlcNAc
# Procedure, shortened: as §1
# [5] = molecular target: Fuc(a1-3)[Gal(b1-4)]GlcNAc(b1-6)GalNAc
# Procedure, shortened: as §1
# [6] = molecular target: Gal(a1-3)Gal(b1-3)GlcNAc(b1-3)GalNAc
# Procedure, shortened: as §1
# [7] = molecular target: Gal(a1-4)Gal(b1-3)GlcNAc(b1-2)Man(a1-3)[Gal(a1-4)Gal(b1-3)GlcNAc(b1-2)Man(a1-6)]Man(b1-4)GlcNAc(b1-4)GlcNAc
# Procedure, shortened: as §1
# [8] = molecular target: Gal(b1-3)GlcNAc(b1-2)Man(a1-3)[Gal(b1-3)GlcNAc(b1-2)Man(a1-6)]Man(b1-4)GlcNAc(b1-4)[Fuc(a1-6)]GlcNAc
# Procedure, shortened: as §1
# [9] = molecular target: Gal(b1-3)GlcNAc(b1-6)[Gal(b1-3)]GalNAc
# Procedure, shortened: as §1
# [10] = molecular target: Gal(b1-4)GalNAc(a1-3)[Fuc(a1-2)]Gal(b1-4)GlcNAc
# Procedure, shortened: as §1
# Gal(b1-4)GlcNAc(b1-2)Man = molecular target: Gal(b1-4)GlcNAc(b1-2)Man
# Procedure, shortened: as §1
# [11] = molecular target: Gal(b1-4)GlcNAc(b1-2)Man(a1-3)[Man(a1-6)]Man(b1-4)GlcNAc(b1-4)GlcNAc
# Procedure, shortened: as §1
# [12] = molecular target: Gal(b1-4)GlcNAc(b1-3)Gal(b1-3)GlcNAc
# Procedure, shortened: as §1
# [13] = molecular target: Gal(b1-4)GlcNAc(b1-3)Gal(b1-4)GlcNAc(b1-3)Gal(b1-4)GlcNAc(b1-2)[Gal(b1-4)GlcNAc(b1-3)Gal(b1-4)GlcNAc(b1-3)Gal(b1-4)GlcNAc(b1-6)]Man(a1-6)[Gal(b1-4)GlcNAc(b1-3)Gal(b1-4)GlcNAc(b1-3)Gal(b1-4)GlcNAc(b1-2)Man(a1-3)]Man(b1-4)GlcNAc(b1-4)[Fuc(a1-6)]GlcNAc
# Procedure, shortened: as §1
# [14] = molecular target: Gal(b1-4)GlcNAc(b1-3)Gal(b1-4)GlcNAc(b1-3)Gal(b1-4)GlcNAc(b1-3)Gal(b1-4)GlcNAc(b1-2)[Gal(b1-4)GlcNAc(b1-3)Gal(b1-4)GlcNAc(b1-3)Gal(b1-4)GlcNAc(b1-3)Gal(b1-4)GlcNAc(b1-6)]Man(a1-6)[Gal(b1-4)GlcNAc(b1-3)Gal(b1-4)GlcNAc(b1-3)Gal(b1-4)GlcNAc(b1-3)Gal(b1-4)GlcNAc(b1-2)Man(a1-3)]Man(b1-4)GlcNAc(b1-4)[Fuc(a1-6)]GlcNAc
# Procedure, shortened: as §1
# [15] = molecular target: Gal(b1-4)GlcNAc(b1-3)Gal(b1-4)GlcNAc(b1-3)Gal(b1-4)GlcNAc(b1-3)Gal(b1-4)GlcNAc(b1-3)Gal(b1-4)GlcNAc(b1-2)[Gal(b1-4)GlcNAc(b1-3)Gal(b1-4)GlcNAc(b1-3)Gal(b1-4)GlcNAc(b1-3)Gal(b1-4)GlcNAc(b1-3)Gal(b1-4)GlcNAc(b1-6)]Man(a1-6)[Gal(b1-4)GlcNAc(b1-3)Gal(b1-4)GlcNAc(b1-3)Gal(b1-4)GlcNAc(b1-3)Gal(b1-4)GlcNAc(b1-3)Gal(b1-4)GlcNAc(b1-2)Man(a1-3)]Man(b1-4)GlcNAc(b1-4)[Fuc(a1-6)]GlcNAc
# Procedure, shortened: as §1
# [16] = molecular target: Gal(b1-4)GlcNAc(b1-3)Gal(b1-4)[Fuc(a1-3)]GlcNAc(b1-3)Gal(b1-4)[Fuc(a1-3)]GlcNAc
# Procedure, shortened: as §1
# [17] = molecular target: Gal(b1-4)GlcNAc(b1-3)[Gal(b1-4)GlcNAc(b1-6)]Gal(b1-4)GlcNAc
# Procedure, shortened: as §1
# [18] = molecular target: Gal(b1-4)GlcNAc(b1-6)[Gal(b1-4)GlcNAc(b1-3)]GalNAc
# Procedure, shortened: as §1
# [19] = molecular target: Gal3S(b1-3)[Fuc(a1-4)]GlcNAc
# Procedure, shortened: as §1
# Gal3S6S(b1-4)GlcNAc6S = molecular target: Gal3S6S(b1-4)GlcNAc6S
# Procedure, shortened: as §1
# Gal4S6S(b1-4)GlcNAc = molecular target: Gal4S6S(b1-4)GlcNAc
# Procedure, shortened: as §1
# Gal6P(b1-4)GlcNAc = molecular target: Gal6P(b1-4)GlcNAc
# Procedure, shortened: as §1
# [20] = molecular target: GlcNAc(b1-2)Gal(b1-3)GalNAc
# Procedure, shortened: as §1
# [21] = molecular target: GlcNAc(b1-2)[GlcNAc(b1-4)]Man(a1-3)[GlcNAc(b1-2)Man(a1-6)]Man(b1-4)GlcNAc(b1-4)GlcNAc
# Procedure, shortened: as §1
# [22] = molecular target: GlcNAc(b1-3)Gal(b1-4)GlcNAc(b1-3)Gal(b1-4)GlcNAc(b1-3)Gal(b1-4)GlcNAc(b1-2)[GlcNAc(b1-3)Gal(b1-4)GlcNAc(b1-3)Gal(b1-4)GlcNAc(b1-3)Gal(b1-4)GlcNAc(b1-6)]Man(a1-6)[GlcNAc(b1-3)Gal(b1-4)GlcNAc(b1-3)Gal(b1-4)GlcNAc(b1-3)Gal(b1-4)GlcNAc(b1-2)Man(a1-3)]Man(b1-4)GlcNAc(b1-4)[Fuc(a1-6)]GlcNAc
# Procedure, shortened: as §1
# GlcNAc(b1-3)Man = molecular target: GlcNAc(b1-3)Man
# Procedure, shortened: as §1
binder,measurement,setting,value
B1,glycan array binding signal (z-score),Fuc(a1-2)Gal,22.4
same,glycan array binding signal (z-score),Fuc(a1-2)Gal(b1-3)GlcNAc,-0.148
same,glycan array binding signal (z-score),Fuc(a1-2)Gal(b1-4)Glc6S,-0.219
same,glycan array binding signal (z-score),[1],-0.251
same,glycan array binding signal (z-score),[2],-0.122
same,glycan array binding signal (z-score),[3],-0.068
same,glycan array binding signal (z-score),[4],-0.353
same,glycan array binding signal (z-score),[5],-0.181
same,glycan array binding signal (z-score),[6],-0.001
same,glycan array binding signal (z-score),[7],-0.252
same,glycan array binding signal (z-score),[8],-0.193
same,glycan array binding signal (z-score),[9],0.823
same,glycan array binding signal (z-score),[10],0.022
same,glycan array binding signal (z-score),Gal(b1-4)GlcNAc(b1-2)Man,0.161
same,glycan array binding signal (z-score),[11],-0.033
same,glycan array binding signal (z-score),[12],1.39
same,glycan array binding signal (z-score),[13],-0.102
same,glycan array binding signal (z-score),[14],-0.093
same,glycan array binding signal (z-score),[15],3.56
same,glycan array binding signal (z-score),[16],-0.332
same,glycan array binding signal (z-score),[17],-0.301
same,glycan array binding signal (z-score),[18],0.086
same,glycan array binding signal (z-score),[19],-0.055
same,glycan array binding signal (z-score),Gal3S6S(b1-4)GlcNAc6S,1.17
same,glycan array binding signal (z-score),Gal4S6S(b1-4)GlcNAc,0.461
same,glycan array binding signal (z-score),Gal6P(b1-4)GlcNAc,-0.373
same,glycan array binding signal (z-score),[20],2.81
same,glycan array binding signal (z-score),[21],1.11
same,glycan array binding signal (z-score),[22],-0.173
same,glycan array binding signal (z-score),GlcNAc(b1-3)Man,0.057

# Reference: the supplement of paper PMC8728848
